From PubChem BioAssay (NCI)
Compounds without any hit were thinned out: in the full panel of roughly 79,000, 15% have a hit. No stated cut-off is given here; in the data, active means growth inhibition above about 70%; inactive means the rest.

How the values were obtained:
[1] = NCI Yeast Anticancer Drug Screen. Data for the rad50 strain (AID 155);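 further: 0% = growth of vehicle-only cultures of the same strain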; conditions: S. cerevisiae rad50 strain growth inhibition, stronger effect = higher value; at 50.0 µM unless noted
Method in brief: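 Cells are treated with compound, grown, and their growth is then scored against vehicle-only cultures of the same repair-deficient yeast strain.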

[2] = NCI Yeast Anticancer Drug Screen. Data for the mec2-1 strain (AID 157); conditions: S. cerevisiae mec2-1 strain, stronger effect = higher value; at 50.0 µM unless noted
Method in brief: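 Readout is yeast growth inhibition, normalised to vehicle-treated controls, in the mec2-1 strain exposed to compound.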

[3] = NCI Yeast Anticancer Drug Screen. Data for the sgs1 mgt1 strain (AID 161);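 further: 0% = growth of cultures given vehicle only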; conditions: S. cerevisiae sgs1 mgt1 strain, stronger effect = higher value; at 50.0 µM unless noted
Method in brief: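 This yeast growth screen uses a strain with defined DNA-repair lesions; compound-treated growth is compared with vehicle-treated growth.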

[4] = NCI Yeast Anticancer Drug Screen. Data for the cln2 rad14 strain (AID 165);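 further: 0% = growth equal to vehicle treated cultures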; conditions: S. cerevisiae cln2 rad14 strain, stronger effect = higher value; at 50.0 µM unless noted
Method in brief: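 Relative to vehicle controls, growth inhibition of compound-treated cln2 rad14 yeast was recorded.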

[5] = NCI Yeast Anticancer Drug Screen. Data for the bub3 strain (AID 167); conditions: S. cerevisiae bub3 mutant strain, stronger effect = higher value; at 50.0 µM unless noted
Method in brief: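 Part of a panel of yeast mutants defective in DNA damage repair or cell cycle regulation. Each strain is grown with compound, and inhibition is calculated relative to solvent-treated cultures.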

[6] = NCI Yeast Anticancer Drug Screen. Data for the mlh1 rad18 strain (AID 175); conditions: S. cerevisiae mlh1 rad18 strain growth inhibition, stronger effect = higher value; at 50.0 µM unless noted
Method in brief: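 Test agents were incubated with a yeast strain of defined genotype (DNA damage repair defect). Inhibition of growth was derived by comparison with vehicle-exposed cultures.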

Measured: growth inhibition

CCCC(=O)OC1CC(n2cc(F)c(=O)[nH]c2=O)OC1CO (configuration not stated)
inactive: [1] 8.6% | [2] 0.45% | [3] 11.6% | [4] 2.55% | [5] 7.85% | [6] -28.6%

CC(C)(O)C[N+](=O)[O-]
inactive: [1] 5.85% | [2] -1.8% | [3] 0.85% | [4] -7.7% | [5] 0% | [6] 3.05%

COc1cccc(C(c2ccccc2)C(CC(=O)O)CC(=O)O)c1 (configuration not stated)
inactive: [1] 8.8% | [2] 8.6% | [3] -12.8% | [4] 4% | [5] -2.1% | [6] -16.5%

C#CC1(O)C2CCc3cc(OC)ccc3C2CCC1(C)C(=O)OC (configuration not stated)
inactive: [1] 10.8% | [2] -0.2% | [3] 4.05% | [4] 6.85% | [5] -11.9% | [6] -11.6%

CCc1cccc(CC)c1NC(=S)N/C=C(\C#N)S(=O)(=O)c1ccc(C)cc1
inactive: [1] -4.8% | [2] -10.6% | [3] 17.4% | [4] -15.4% | [5] -5.5% | [6] -20.5%

COC(=O)C1CC2(CCC1=O)Cc1ccccc1C2=O (configuration not stated)
inactive: [1] -15.5% | [2] -3.45% | [3] 28.5% | [4] 1.3% | [5] -4.25% | [6] -16.4%

CCCCCCCCCCCCCCCCCCCCCCCCC(=O)O
inactive: [1] -18.6% | [2] -22.6% | [3] -11.4% | [4] 4.15% | [5] -33.5% | [6] -25.5%

COC1C(O)C(n2ncc3c(SC)nc(SC)nc32)OC1C(O)CO (configuration not stated)
inactive: [1] 16.3% | [2] -3.95% | [3] -16.2% | [4] 8.95% | [5] -4% | [6] 14.4%

[Mn+2].[NH-]C(Cc1ccc(O)cc1)C(=O)O.[NH-]C(Cc1ccc(O)cc1)C(=O)O (configuration not stated)
inactive: [1] 0.35% | [2] 15.3% | [3] -10.5% | [4] -19.1% | [5] 0.95% | [6] -13%

COc1cccc(C2C(C(=O)Nc3cc(=O)n(C)c(=O)n3C)=C(C)NC(C)=C2C(=O)Nc2cc(=O)n(C)c(=O)n2C)c1O
inactive: [1] -15.1% | [2] 13% | [3] 13.4% | [4] 12.2% | [5] 2.55% | [6] 14.8%

COc1ccc(Cl)cc1NC(=O)Oc1ccc(NC(C)=O)cc1
inactive: [1] 3.2% | [2] -0.6% | [3] -1.15% | [4] -1.3% | [5] 11% | [6] 4.25%

Cc1ccc(C(CCC#N)OC(C)C)cc1 (configuration not stated)
inactive: [1] 0.95% | [2] 19.8% | [3] 25.1% | [4] 11.9% | [5] 3.15% | [6] 21.1%

CCOC(=O)C(C#N)(CC(=O)OC)C(c1cccc2ccccc12)c1cccc2ccccc12 (configuration not stated)
inactive: [1] 10.9% | [2] -12.7% | [3] 12.7% | [4] 21% | [5] -7.15% | [6] 13.8%

c1ccc2nc(CCC3CCCCN3)ccc2c1 (configuration not stated)
inactive: [1] 7.2% | [2] 7.5% | [3] -9.7% | [4] -14.2% | [5] -2.1% | [6] 17.1%

CC(C)C1Oc2ccc(Br)cc2C1O (configuration not stated)
inactive: [1] 11.2% | [2] 8.15% | [3] 2.25% | [4] -13.1% | [5] 18.7% | [6] 5.6%

CCOC(=O)CC(c1ccccc1)C(C)(C(=O)OCC)C(=O)OCC (configuration not stated)
inactive: [1] -18.3% | [2] -10.8% | [3] 14.8% | [4] 35.9% | [5] 14.2% | [6] -9.3%

O=C(OC1C2C=COC(OC3OC(CO)C(O)C(O)C3O)C2C2(CO)OC12)c1ccc(O)cc1 (configuration not stated)
inactive: [1] -0.15% | [2] -6.45% | [3] 17.8% | [4] 18.6% | [5] 1.8% | [6] -11.6%

CCOC(=O)C(=O)C(NC(=O)Cc1ccccc1)C(=O)OCC (configuration not stated)
inactive: [1] 27.2% | [2] -8.55% | [3] 1.85% | [4] -15.8% | [5] -0.25% | [6] 17.1%

ON=C(c1ccccn1)c1ccccn1
inactive: [1] 11.1% | [2] -7.6% | [3] 7.05% | [4] 4.35% | [5] -8.25% | [6] 3.8%

Cc1[nH]c(=O)nc(N/N=C/c2ccc(Cl)cc2)c1C(=O)NC(C)(CO)CO
inactive: [1] -30.6% | [2] -14.6% | [3] -43.5% | [4] -10.4% | [5] 16.7% | [6] -3.45%

O=C(O)COc1ccc(NC(=O)COc2ccc(Cl)c(Cl)c2)cc1
inactive: [1] 8.8% | [2] -10% | [3] -28.9% | [4] -30.1% | [5] 2.75% | [6] 15.1%

O=C(O)C(=O)c1c(O)[nH]c2ccccc12
inactive: [1] 1.35% | [2] -10.1% | [3] 11.5% | [4] -14.8% | [5] -8% | [6] 17.6%

Cc1nc2c(=O)[nH]c(=O)[nH]c2s1
inactive: [1] -12.6% | [2] 5.05% | [3] -4.2% | [4] -12% | [5] -7.5% | [6] -8.6%

CCOC(=O)C1C(=O)CC(C)(O)C(C(=O)OCC)C1c1ccc(OC)cc1 (configuration not stated)
inactive: [1] -27.4% | [2] 2.55% | [3] 8.65% | [4] -5.95% | [5] -2% | [6] 21.8%

Cc1cc(Cl)ccc1NC(=O)C1C(=O)N(c2ccc(Cl)cc2C)C(=O)/C1=N\N (configuration not stated)
inactive: [1] 0.65% | [2] -31.4% | [3] 10.4% | [4] -18.9% | [5] -9.1% | [6] 9.7%

Cc1cc([N+](=O)[O-])cc(Br)c1N
inactive: [1] 23.1% | [2] 11.1% | [3] -1.6% | [4] 3.25% | [5] 0.25% | [6] 25.4%

Cc1cc2ccccc2n1/C=C/C1=[N+](C)c2ccccc2C1(C)C
inactive: [1] 10.3% | [2] 6.25% | [3] 10.5% | [4] -38.9% | [5] 8.1% | [6] 25.9%

Nc1nc(Cl)cc(NCCCCCCCCNc2cc(Cl)nc(N)n2)n1
inactive: [1] -2.3% | [2] -1.65% | [3] -7.35% | [4] -7.8% | [5] -3.95% | [6] -3.55%

COC1CCC2(C)C(CCC3C4CCC(OC(C)=O)C4(C)CCC32)O1 (configuration not stated)
inactive: [1] 1.65% | [2] -9.55% | [3] -9.45% | [4] -6.7% | [5] -1.95% | [6] -14.8%

CCSc1[nH]c(Nc2nc(-c3ccccc3)n(-c3ccccc3)n2)c(C(N)=O)c1C(N)=O
inactive: [1] -16.9% | [2] 1.35% | [3] 7.8% | [4] -5.85% | [5] -9.75% | [6] 7%

CC(=O)c1cccc(NC(=O)CCCCCCCCC(=O)Nc2cccc(C(C)=O)c2)c1
inactive: [1] -5.7% | [2] -0.7% | [3] -1.55% | [4] -49.5% | [5] -1.2% | [6] 2.95%

Cn1ccnc1Sc1c([N+](=O)[O-])ncn1C
inactive: [1] 3.3% | [2] 5.95% | [3] 3.25% | [4] 29.3% | [5] 32.5% | [6] 10.4%

COc1ccc(-c2sc(C)nc2O)cc1
inactive: [1] 7.75% | [2] 2.35% | [3] 0.3% | [4] -20.8% | [5] -15.5% | [6] 7.2%

Cc1ccc(O)c(-c2ccnn2-c2ccccc2)c1
inactive: [1] 20.5% | [2] 33.9% | [3] 15.1% | [4] -10.8% | [5] 5.25% | [6] 35.8%

Cc1cc(C(C)(C)C)cc(CNC2CCCCC2)c1O
inactive: [1] -4.35% | [2] -27.4% | [3] -25.4% | [4] -18% | [5] -35.2% | [6] 10.2%

CCOC(=O)C1=C(c2ccccc2)OC(N)=C(C#N)C1c1ccccc1Cl (configuration not stated)
inactive: [1] 28.4% | [2] 18.7% | [3] 24.6% | [4] -21.4% | [5] 39.9% | [6] 51.5%

CCCCOc1c(Cl)c(Cl)cc(Cl)c1Cl
inactive: [1] -10.1% | [2] -15.8% | [3] -3.5% | [4] 2.2% | [5] 2.05% | [6] -17.1%
